# Shown are actives, neighbours in structure and some others; about 6.7% of the full set was active somewhere.
# Pf Dd2 growth: P. falciparum Dd2 growth inhibitors, primary screen, SYBR Green fluorescence, single dose replicates. activity change, % at 10 µM. actives 2.3% (n = 94,000). 72 h; active compounds read low. AID 1159554, 2015; in the data active = activity change below about -80%; inconclusive = no clear call, values can overlap the other calls
# C diff HTS: C. difficile growth inhibitors, primary screen, HTS; Clostridium difficile clinical isolate growth, OD600, 24 h; active compounds read low; growth activity, negative = inhibition, % at 16 µg/mL (by protocol); actives 0.25% (n = 86,000);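 active = mean growth activity at or below -80% and every replicate also at or below -80%; inconclusive = mean at or below -80% but some replicate above -80%; inactive = mean growth activity above -80%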;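 note: 0% = DMSO wells and -100% = levofloxacin 16 µg/mL wells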
# T cruzi growth-1: T. cruzi intracellular proliferation inhibitors, primary screen, cell-based, beta-gal Tulahuen parasites, NIH3T3 host, luminescence; T. cruzi beta-gal in NIH3T3, GalScreen luminescence, 90 h; inhibition, % at 8.34 µM; AID 624255, 2012; actives 5.9% (n = 77,000);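 active = mean inhibition above about 93%, with at least 55% of replicates each passing it, limit read from the data, passing the limit was not always enough; inconclusive = only one of those two conditions holds; inactive = neither condition holds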
# T cruzi growth-2: T. cruzi intracellular proliferation inhibitors, confirmation, cell-based, NIH3T3 host, beta-gal parasite, luminescence, cherry-pick. shares compounds with T cruzi growth-1. T. cruzi beta-gal in NIH3T3, GalScreen luminescence, 90 h. inhibition, % at 8.35 µM. actives 72% (n = 5,600);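 active = mean replicate inhibition above about 95% and at least 55% of replicates individually reaching it, limit read from the data; inconclusive = only one of the two criteria is met; inactive = neither criterion is met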
# T cruzi growth-3: inhibitors of intracellular T. cruzi replication, confirmation, NIH3T3 host cells, beta-gal parasites, cherry-pick, set 2. actives 21% (n = 5,600). inhibition, % at 2.09 µM. shares compounds with T cruzi growth-1. T. cruzi beta-gal in NIH3T3, GalScreen luminescence, 90 h;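 active = mean inhibition above about 95%, with at least 55% of replicates also reaching it, limit read from the data; inconclusive = meets just one of the two conditions; inactive = meets neither condition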;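 note: plate controls were neutral control median for no effect and positive control median for full effect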
# 3T3 cytotox: cytotoxicity in mouse NIH/3T3 fibroblasts, confirmation, cytotoxicity control for T. cruzi proliferation inhibitor project, cell-based, cherry-pick, single point. shares compounds with T cruzi growth-1. NIH/3T3 viability, CellTiter-Glo ATP luminescence, 90 h. cytotoxicity (signal decrease), % at 8.35 µM. actives 14% (n = 5,600). AID 651742, 2012;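 active = mean signal decrease across replicates above about 35% based on untreated-well scatter, with enough replicates individually passing, limit read from the data; inconclusive = no rule stated though some were filed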;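 note: 0% = median of neutral control wells and 100% = median of positive control wells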
# NIH3T3 tox 2: NIH/3T3 fibroblast cytotoxicity, confirmation, cytotoxicity control, cell-based, cherry-pick, single point, set 2; actives 56% (n = 5,600); NIH/3T3 viability, CellTiter-Glo ATP luminescence, 90 h; inhibition, % at 24.9 µM; shares compounds with T cruzi growth-1;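 active = mean loss of cell viability signal at or above a set limit, and enough replicates individually reaching it; inconclusive = meets only the mean limit or only the replicate share; inactive = meets neither condition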;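 note: 0% = median of neutral control wells and 100% = median of positive control wells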
# Numbers without * were called inactive; ? = inconclusive; . = not tested or not shown.
SMILES,Pf Dd2 growth,C diff HTS,T cruzi growth-1,T cruzi growth-2,T cruzi growth-3,3T3 cytotox,NIH3T3 tox 2
C[C@H](CO)N1C[C@H](C)[C@H](CN(C)Cc2ccc(Cl)c(Cl)c2)Oc2ccc(NC(=O)Nc3cccc4ccccc34)cc2CC1=O,-22.4,-6.7,79.3,.,.,.,.
COCC(=O)N(C)C[C@@H]1Oc2ncc(C#Cc3ccc(OC)cc3)cc2C(=O)N([C@H](C)CO)C[C@@H]1C,13.0,1.0,-40.8,.,.,.,.
C[C@@H]1CN([C@@H](C)CO)C(=O)c2cc(NS(=O)(=O)c3ccc(Cl)cc3)ccc2O[C@@H](C)CCCCO[C@@H]1CN(C)S(=O)(=O)c1ccc(Cl)cc1,-70.9,7.5,97.9*,100.6*,114.5*,-28.1,13.8
C[C@@H]1CN([C@@H](C)CO)C(=O)c2cccc(NC(=O)c3cnccn3)c2O[C@H]1CN(C)Cc1ccc(C(=O)Nc2ccccc2N)cc1,-92.8*,5.7,112.4*,106.7*,85.0,33.4,41.9*
CN(C)CC(=O)N1CCCCN2[C@H](CO)[C@H](c3ccc(-c4cccnc4)cc3)[C@H]2C1,-52.2,4.6,108.0*,69.7,0.9,-5.7,2.1
O=C(N[C@H]1CC[C@H](CCNC(=O)C2CC2)O[C@@H]1CO)c1ccncc1,.,-1.3,.,.,.,.,.
O=C(Nc1cc(F)ccc1F)N1CCCCN2[C@H](C1)[C@@H](c1ccc(-c3ccccc3)cc1)[C@@H]2CO,-21.2,33.7,99.2*,101.1*,101.7*,61.5*,105.7*
C[C@@H]1CCCCO[C@H](CN(C)C(=O)Cc2ccccc2)[C@H](C)CN([C@H](C)CO)C(=O)c2cc(NC(=O)Nc3ccc(F)cc3)ccc2O1,-85.3*,3.2,103.1*,106.7*,108.0*,-20.6,1.8
C[C@@H]1CN([C@H](C)CO)S(=O)(=O)c2ccc(-c3ccccc3F)cc2O[C@@H]1CN(C)Cc1ccncc1,3.5,-16.9,109.9*,100.6*,76.7,35.4*,77.1*
COc1ccccc1C(=O)Nc1ccc2c(c1)C(=O)N(C)C[C@@H](OC)[C@H](C)CN(CC1CC1)[C@H](C)CO2,-24.7,2.6,11.0,.,.,.,.
C[C@H](CO)N1C[C@H](C)[C@@H](CN(C)Cc2ccc3c(c2)OCO3)OCCCC[C@H](C)Oc2ccc(NC(=O)Nc3cccc4ccccc34)cc2C1=O,-67.1,.,?,103.2*,110.5*,33.2,42.1*
C[C@H]1CCCCO[C@H](CN(C)C(=O)Nc2ccc3c(c2)OCO3)[C@@H](C)CN([C@@H](C)CO)C(=O)c2cc(NC(=O)Cc3ccccc3)ccc2O1,?,-1.2,?,90.1,60.2,-6.8,23.1
Cc1ccc(-c2ccc3c(c2)O[C@@H](CN(C)C(=O)C2CCCCC2)[C@H](C)CN([C@@H](C)CO)S3(=O)=O)cc1,-39.7,.,120.1*,107.6*,?,31.7,96.5*
COc1cccc(NC(=O)N2C[C@H](O)COC[C@@H]3O[C@@H](CC(=O)N(C)C)CC[C@H]32)c1,.,3.6,15.3,.,.,.,.
Cc1noc(C)c1NC(=O)Nc1ccc2c(c1)C(=O)N([C@@H](C)CO)C[C@H](C)[C@@H](CN(C)C(=O)Cc1ccccc1)OCCCC[C@@H](C)O2,-42.4,-0.7,44.8,.,.,.,.
CCCC#Cc1ccc2c(c1)O[C@@H](CN(C)Cc1ccccn1)[C@@H](C)CN([C@H](C)CO)S2(=O)=O,.,-5.6,?,96.4*,50.5,?,-21.3
CCS(=O)(=O)Nc1ccc2c(c1)C(=O)N(C)C[C@@H](OC)[C@@H](C)CN(C)[C@@H](C)CO2,8.7,-0.7,38.7,.,.,.,.
C[C@H]1CCCCO[C@@H](CN(C)S(=O)(=O)c2ccccc2)[C@@H](C)CN([C@@H](C)CO)C(=O)c2cc(NC(=O)c3ccccc3)ccc2O1,-67.7,.,24.3,.,.,.,.
CC(C)NC(=O)N(C)C[C@H]1Oc2cc(C3=CCCC3)ccc2S(=O)(=O)N([C@@H](C)CO)C[C@H]1C,-2.5,-5.8,11.2,.,.,.,.
C[C@@H]1CCCCO[C@H](CN(C)C(=O)Cc2ccccc2)[C@H](C)CN([C@@H](C)CO)C(=O)c2cc(NC(=O)Nc3ccc(C(F)(F)F)cc3)ccc2O1,-69.9,1.8,81.2,.,.,.,.
N#Cc1ccc(-c2ccc([C@H]3[C@@H](CO)N4C(=O)CN(C(=O)C5CCCC5)C[C@H]34)cc2)cc1,-54.4,-1.7,.,.,.,.,.
C[C@H]1CN([C@@H](C)CO)C(=O)Cc2cc(NC(=O)Nc3ccc4c(c3)OCO4)ccc2O[C@@H]1CN(C)Cc1ccc(Oc2ccccc2)cc1,-35.7,4.3,69.7,.,.,.,.
COc1ccc2c3c([nH]c2c1)[C@@H](CO)N(C(=O)CN(C)C)CC31CN(CC2CCOCC2)C1,19.7,4.2,.,.,.,.,.
COCC#Cc1ccc([C@H]2[C@@H](CO)N3C(=O)CN(C(=O)C4CCOCC4)C[C@H]23)cc1,31.3,4.3,.,.,.,.,.
C[C@H]1CN([C@@H](C)CO)S(=O)(=O)c2ccc(-c3ccccc3F)cc2O[C@H]1CN(C)Cc1cccnc1,-31.4,2.4,95.4*,99.0*,84.0,67.5*,48.8*
SMILES,Pf Dd2 growth,C diff HTS,T cruzi growth-1,T cruzi growth-2,T cruzi growth-3,3T3 cytotox,NIH3T3 tox 2
C[C@@H]1CCCCO[C@H](CN(C)Cc2ccc(C(F)(F)F)cc2)[C@@H](C)CN([C@@H](C)CO)C(=O)c2cc(NC(=O)C3CCCCC3)ccc2O1,-84.6*,6.6,?,95.0*,107.6*,-1.7,26.8*
COc1ccc2c3c([nH]c2c1)[C@H](CO)N(C(=O)NC(C)C)CC31CCN(C(=O)c2cnccn2)CC1,4.0,-14.3,.,.,.,.,.
C[C@@H]1CCCCO[C@H](CN(C)Cc2ccncc2)[C@H](C)CN([C@H](C)CO)C(=O)c2cc(NC(=O)Nc3ccc(F)cc3)ccc2O1,-47.3,2.3,67.8,.,.,.,.
C/C=C/c1cnc2c(c1)C(=O)N([C@H](C)CO)C[C@H](C)[C@@H](CN(C)C(=O)c1cnccn1)O2,36.8,0.2,.,.,.,.,.
C[C@H]1CN([C@@H](C)CO)C(=O)Cc2cc(NC(=O)Cn3cnnn3)ccc2O[C@H]1CN(C)S(=O)(=O)c1ccc(Cl)cc1,-8.0,-1.3,8.9,.,.,.,.
C[C@@H]1CN([C@@H](C)CO)C(=O)c2cc(NC(=O)C3CCCCC3)ccc2O[C@@H](C)CCCCO[C@H]1CN(C)Cc1ccc(C(F)(F)F)cc1,-55.9,16.9,?,88.8,116.1*,25.9,7.1
CC(C)C#Cc1ccc2c(c1)O[C@@H](CN(C)Cc1ccccn1)[C@@H](C)CN([C@H](C)CO)S2(=O)=O,-4.2,17.3,78.9,.,.,.,.
C[C@@H]1CCCCO[C@H](CN(C)S(=O)(=O)c2ccc(Cl)cc2)[C@H](C)CN([C@H](C)CO)C(=O)c2cc(NS(=O)(=O)c3ccc(F)cc3)ccc2O1,-79.8,-3.5,87.8,.,.,.,.
CN(C)CC(=O)N1[C@@H](C#N)[C@@H](c2ccc(C#CC3CCCCC3)cc2)[C@@H]1CO,14.2,6.9,42.0,.,.,.,.
